Among the data in PubChem BioAssay (Tox21) are Potency, activity, negative = inhibition and activity change, negative = inhibition values, retold here.

Values joined by “and” are separate entries in the source; they are usually repeats but may differ in a detail not shown here. Identical values can stand only once. Results filed as inconclusive are left out. A call without a number means that no potency is given here. The source holds several records for some structures; these can differ, active in one and inactive in another. Active and inactive are the calls of the source. The call rests on the fitted dose curve.
Potency means the concentration at half of the fitted maximal effect.

Chain of Acetylcholinesterase (Homo sapiens) (P22303 whole entry, looked up): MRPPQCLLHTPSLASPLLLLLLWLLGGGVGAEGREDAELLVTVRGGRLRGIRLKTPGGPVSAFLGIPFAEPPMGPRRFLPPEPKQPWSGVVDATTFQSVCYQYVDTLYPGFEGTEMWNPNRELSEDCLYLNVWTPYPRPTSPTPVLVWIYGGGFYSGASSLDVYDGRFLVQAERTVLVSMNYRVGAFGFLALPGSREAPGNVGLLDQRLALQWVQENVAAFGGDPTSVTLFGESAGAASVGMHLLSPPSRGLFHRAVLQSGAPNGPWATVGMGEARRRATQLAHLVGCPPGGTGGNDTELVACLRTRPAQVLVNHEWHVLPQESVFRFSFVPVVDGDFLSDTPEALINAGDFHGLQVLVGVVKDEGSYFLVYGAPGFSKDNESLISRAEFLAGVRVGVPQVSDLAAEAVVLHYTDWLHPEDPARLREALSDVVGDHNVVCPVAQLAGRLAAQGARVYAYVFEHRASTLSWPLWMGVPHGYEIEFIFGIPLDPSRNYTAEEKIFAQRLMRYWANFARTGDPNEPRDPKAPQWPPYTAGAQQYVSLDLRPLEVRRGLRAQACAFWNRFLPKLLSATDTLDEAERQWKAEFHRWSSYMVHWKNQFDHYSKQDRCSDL

The first assay concerns the target Acetylcholinesterase (Homo sapiens) (UniProt P22303). Briefly: Acetylcholinesterase (AChE) small molecule antagonists: colormetric cell-based qHTS assay (AID 1347395). Further: nearly all actives have a fitted effect of over 30% in size. Conditions: SH-SY5Y cells AChE activity, colorimetric (Ellman); series mostly up to 115 µM. An outline of the steps:
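Endogenous AChE of human neuroblastoma SH-SY5Y cells was measured with an Ellman-type DTNB/acetylthiocholine mix. Compound pretreatment lasted 30 min at 37 C; substrate reaction ran 90 min at 37 C.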
Background: In qHTS, concentration-response curves come from the screen itself.
On to `Nc1ccc2c(c1)C(=O)c1ccccc1C2=O`, for which the Potency result was “inactive”.
As for `C=C(C)C(=O)OCC(CC)(COC(=O)C(=C)C)COC(=O)C(=C)C`, the Potency result is “inactive”.
With `CC1=C(CC(=O)O)c2cc(F)ccc2/C1=C\c1ccc(S(C)=O)cc1` (stereo not given), the Potency entry was “inactive”.
On the same count and under the same terms, then `Clc1cccc(Cl)n1`, with “inactive”; and `C=C(C)C(=O)OCCOC(=O)C(=C)C`, with “inactive”; and `O=C(NCCN1CCOCC1)c1ccc(Cl)cc1`, with “inactive”.
Consider `CCOC(=O)c1ccccc1C`, for which the Potency result was “inactive”.
As for `CCC(C)(O)CCC=C(C)C` (stereo not given), the Potency result is “inactive”.
In the case of `C[N+]1(C)CCC(=C(c2ccccc2)c2ccccc2)CC1`, the Potency entry is “inactive”.
Take `C=C(C)C(=O)OCCOCCOCCOCCOC(=O)C(=C)C`: the Potency entry was “inactive”.
Take `COc1cc2c(cc1OC)CN(C(=O)[C@H](C)N[C@@H](CCc1ccccc1)C(=O)O)[C@H](C(=O)O)C2`: the Potency entry was “inactive”.
For the molecule `Nc1cc([N+](=O)[O-])cc(Cl)c1O`, the Potency entry was “inactive”.
On to `c1ccc2ncccc2c1`, for which the Potency entry was “inactive”.
For the molecule `Cc1ccc(S(=O)(=O)O)c(C)c1`, the Potency entry is “inactive”.
Consider `CC1=C(/C=C/C(C)=C/C=C/C(C)=C/C(=O)O)C(C)(C)CCC1`, for which the Potency result was “inactive”.
For the molecule `O=C(O)c1ccc(Cl)c(Cl)c1`, the Potency entry was “inactive”.
With `O=C(Nc1cccc(Cl)c1)OCC#CCCl`, the Potency result was “inactive”.
As to `O=c1[nH]sc2cc(Cl)ccc12`, the Potency entry is “inactive”.
`CN1C(=O)c2ccccc2C1=O`: the Potency result is “inactive”.
For `CNCCCCOc1ccccc1Cc1ccccc1`, the Potency entry is “inactive”.
For the molecule `Cc1[nH]c(C)c(Cl)c(=O)c1Cl`, the activity, negative = inhibition is 1.65% [at 23.6 µM] (inactive).
For the molecule `Oc1cc(O)c(Cl)cc1Cl`, the Potency result was “inactive”.
Consider `CC(=O)OC(C)OC(C)=O`, for which the Potency result was “inactive”.
Turning to `O=c1[nH]cnc2[nH]ncc12`, the Potency entry is “inactive”.
In the case of `CCCCCCCC(=O)OCC`, the Potency entry was “inactive”.
Regarding `COc1ccccc1OC(=O)Oc1ccccc1OC`, the Potency result is “inactive”.
On to `c1ccc(SCCSc2ccccc2)cc1`, for which the Potency result is “inactive”.
In the case of `CC(=O)OCC(=O)[C@@]12N=C(C)O[C@@H]1C[C@H]1[C@@H]3CCC4=CC(=O)C=C[C@]4(C)[C@H]3[C@@H](O)C[C@@]12C`, the Potency entry is “inactive”.
On the same count and under the same terms, then `O=C(O)[C@@H](O)[C@H](O)[C@H](O)[C@@H](O)C(=O)O`, with “inactive”.
With `CCC(C)N` (stereo not given), the Potency result was “inactive”.
In the case of `Nc1nc(=S)c2[nH]cnc2[nH]1`, the Potency was 21.9 µM (active) and inactive.
`CCc1cccc2c3c([nH]c12)C(CC)(CC(=O)O)OCC3` (stereo not given): the Potency result is “inactive”.
Consider `C[C@]12CC[C@@H]3c4ccc(O)cc4CC[C@H]3[C@@H]1CC[C@@H]2O`, for which the Potency entry was “inactive”.
Take `CCN(CC)CCOC(=O)C(c1ccccc1)C1CCCCC1` (stereo not given): the Potency result was “inactive”.
As for `CCN1CCN(C(=O)N[C@@H](C(=O)N[C@@H]2C(=O)N3[C@@H]2SC(C)(C)[C@H]3C(=O)O)c2ccccc2)C(=O)C1=O`, the Potency entry was “inactive”.
`CCCCCCCCCCCCOCC1CO1` (stereo not given): the Potency entry was “inactive”.
With `O=c1oc(=O)c2cc3c(=O)oc(=O)c3cc12`, the Potency result is “inactive”.
The same measure, in the same setting: then `CC(C)(C)CCCCCCOC(=O)c1ccccc1C(=O)OCCCCCCC(C)(C)C`, with “inactive”.
For the molecule `CCCCCCCCCCCCOC(=O)c1cc(O)c(O)c(O)c1`, the Potency result is “inactive”.
Consider `CCc1ccccc1`, for which the Potency result was “inactive”.

The target is the same in another assay. Briefly: Acetylcholinesterase (AChE) small molecule antagonists: enzyme-based qHTS assay (AID 1347397). Further: nearly all actives have a fitted effect of over 55% in size. To be noted: Potency: AChE enzyme activity inhibition; outcome: AChE enzyme activity inhibition; series mostly up to 115 µM. The method, boiled down: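 Recombinant human AChE, dispensed at 50 mU/mL, was preincubated with Tox21 10K compounds or DMSO vehicle for 30 min at room temperature. DTNB plus acetylthiocholine was then added, and thiocholine was measured colorimetrically after a further 10 min.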
On to `Nc1ccc2c(c1)C(=O)c1ccccc1C2=O`, for which the Potency entry is “inactive”.
Take `C=C(C)C(=O)OCC(CC)(COC(=O)C(=C)C)COC(=O)C(=C)C`: the Potency entry was “inactive”.
The same measure, in the same setting: the value for `CC1=C(CC(=O)O)c2cc(F)ccc2/C1=C\c1ccc(S(C)=O)cc1` (stereo not given) was “inactive”.
With `Clc1cccc(Cl)n1`, the Potency entry is “inactive”.
For `C=C(C)C(=O)OCCOC(=O)C(=C)C`, the Potency entry is “inactive”.
Take `O=C(NCCN1CCOCC1)c1ccc(Cl)cc1`: the Potency entry was “inactive”.
Consider `CCOC(=O)c1ccccc1C`, for which the Potency entry was “inactive”.
On the same count and under the same terms, then `CCC(C)(O)CCC=C(C)C` (stereo not given), with “inactive”; and `C[N+]1(C)CCC(=C(c2ccccc2)c2ccccc2)CC1`, with “inactive”; and `C=C(C)C(=O)OCCOCCOCCOCCOC(=O)C(=C)C`, with “inactive”.
With `COc1cc2c(cc1OC)CN(C(=O)[C@H](C)N[C@@H](CCc1ccccc1)C(=O)O)[C@H](C(=O)O)C2`, the Potency result was “inactive”.
In the case of `Nc1cc([N+](=O)[O-])cc(Cl)c1O`, the Potency entry was “inactive”.
As for `c1ccc2ncccc2c1`, the Potency entry was “inactive”.
On the same count and under the same terms, then `Cc1ccc(S(=O)(=O)O)c(C)c1`, with “inactive”; and `CC1=C(/C=C/C(C)=C/C=C/C(C)=C/C(=O)O)C(C)(C)CCC1`, with “inactive”; and `O=C(O)c1ccc(Cl)c(Cl)c1`, with “inactive”.
Consider `O=C(Nc1cccc(Cl)c1)OCC#CCCl`, for which the Potency entry was “inactive”.
As to `O=c1[nH]sc2cc(Cl)ccc12`, the Potency entry was “inactive”.
Take `CN1C(=O)c2ccccc2C1=O`: the Potency result is “inactive”.
For the molecule `CNCCCCOc1ccccc1Cc1ccccc1`, the Potency result was “inactive”.
With `Cc1[nH]c(C)c(Cl)c(=O)c1Cl`, the activity change, negative = inhibition was -0.693% [at 23.6 µM] (inactive).
Turning to `Oc1cc(O)c(Cl)cc1Cl`, the Potency result was “inactive”.
With `CC(=O)OC(C)OC(C)=O`, the Potency entry was “inactive”.
As to `O=c1[nH]cnc2[nH]ncc12`, the Potency result was “inactive”.
For `CCCCCCCC(=O)OCC`, the Potency entry was “inactive”.
On to `COc1ccccc1OC(=O)Oc1ccccc1OC`, for which the Potency entry is “inactive”.
Consider `c1ccc(SCCSc2ccccc2)cc1`, for which the Potency result is “inactive”.
Take `CC(=O)OCC(=O)[C@@]12N=C(C)O[C@@H]1C[C@H]1[C@@H]3CCC4=CC(=O)C=C[C@]4(C)[C@H]3[C@@H](O)C[C@@]12C`: the Potency entry was “inactive”.
For `O=C(O)[C@@H](O)[C@H](O)[C@H](O)[C@@H](O)C(=O)O`, the Potency result was “inactive”.
As to `CCC(C)N` (stereo not given), the Potency entry was “inactive”.
Same read-out and setting: the value for `Nc1nc(=S)c2[nH]cnc2[nH]1` was “inactive”; that for `CCc1cccc2c3c([nH]c12)C(CC)(CC(=O)O)OCC3` (stereo not given) was “inactive”; that for `C[C@]12CC[C@@H]3c4ccc(O)cc4CC[C@H]3[C@@H]1CC[C@@H]2O` was “inactive”.
Consider `CCN(CC)CCOC(=O)C(c1ccccc1)C1CCCCC1` (stereo not given), for which the Potency result is “inactive”.
Consider `CCN1CCN(C(=O)N[C@@H](C(=O)N[C@@H]2C(=O)N3[C@@H]2SC(C)(C)[C@H]3C(=O)O)c2ccccc2)C(=O)C1=O`, for which the Potency result was “inactive”.
`CCCCCCCCCCCCOCC1CO1` (stereo not given): the Potency result was “inactive”.
Turning to `O=c1oc(=O)c2cc3c(=O)oc(=O)c3cc12`, the Potency entry is “inactive”.
Regarding `CC(C)(C)CCCCCCOC(=O)c1ccccc1C(=O)OCCCCCCC(C)(C)C`, the Potency entry was “inactive”.
The same measure, in the same setting: the value for `CCCCCCCCCCCCOC(=O)c1cc(O)c(O)c(O)c1` was 35.4 µM (active) and 39.9 µM (active); that for `CCc1ccccc1` was “inactive”.
